The values below come from PubChem BioAssay (EPA / NIEHS).

The target in test [1] is Nuclear receptor subfamily 1 group I member 3 (Homo sapiens) (UniProt Q14994). In words: ATG_CAR_TRANS: Attagene TRANS-FACTORIAL HepG2 Assay for human Constitutive Androstane Receptor (CAR) (AID 2282969).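 Further: activators raise reporter mRNA above DMSO so AC50 marks induction.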 To be noted: HepG2 Attagene TRANS-FACTORIAL CAR reporter. A digest of the protocol:
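Signal is reporter mRNA induction relative to DMSO, measured 24 h after dosing by RT-PCR with fluorescent primer extension and capillary electrophoresis. Human HepG2 liver cells carried transiently transfected chimeric NR-Gal4/GAL4-UAS reporter constructs.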

Test [2] can be described thus: ATG_M_19_TRANS: Attagene TRANS-FACTORIAL HepG2 Assay for M19 Transcription Factor (Internal Marker) (AID 2282974). To be noted: HepG2 Attagene TRANS-FACTORIAL M19 internal marker reporter. Put shortly: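 Transfected HepG2 (GAL4-UAS MRTUs), 24 h compound, TriZol RNA, DNase-treated RT, reporter PCR, FAM label, HpaI digest, CE fluorescence; gain vs DMSO.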
Test [3] has as its target Glucocorticoid receptor (Homo sapiens) (UniProt P04150). Description: ATG_GR_TRANS: Attagene TRANS-FACTORIAL HepG2 Assay for human Glucocorticoid Receptor (GR) (AID 2282978).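 Further: activators score as hits since higher reporter transcript over DMSO is fitted.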 To be noted: HepG2 Attagene TRANS GR reporter, mRNA transcription. Put shortly:
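After 24 h incubation with test chemical, transfected HepG2 cells were lysed for RNA; reporter cDNA was amplified, FAM-labelled, HpaI-digested and sized on a capillary analyser. Signal gain relative to DMSO was scored.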

The target in test [4] is Oxysterols receptor LXR-alpha (Homo sapiens) (UniProt Q13133). In words: ATG_LXRa_TRANS: Attagene TRANS-FACTORIAL HepG2 Assay for human Liver X Receptor alpha (LXRa) (AID 2282980). To be noted: HepG2 Attagene TRANS reporter, LXRa transactivation. Put shortly: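 Chemical-induced reporter mRNA measured by RT-PCR with fluorescent labelling and capillary electrophoresis after 24 h dosing of transiently transfected HepG2 cells expressing exogenous NR-Gal4 chimeras; increases scored against DMSO baseline.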

The target of test [5] is Nuclear receptor subfamily 4 group A member 2 (Homo sapiens) (UniProt P43354). Description: ATG_NURR1_TRANS: Attagene TRANS-FACTORIAL HepG2 Assay for human Nuclear Receptor Related Protein 1 (NURR1) (AID 2282985). The settings on record: HepG2 Attagene TRANS reporter, mRNA readout. Put shortly: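 Reporter transcript induction, measured by RT-PCR with fluorescent labelling, HpaI digestion and capillary electrophoresis, after 24 hr dosing of human HepG2 cells transiently expressing an exogenous NR-Gal4 fusion with GAL4-UAS-driven reporters; DMSO as baseline.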

Test [6] deals with human Peroxisome Proliferator-activated Receptor alpha (PPARa), PPARA (gene 5465) (UniProt Q07869). In words: ATG_PPARa_TRANS: Attagene TRANS-FACTORIAL HepG2 Assay for human Peroxisome Proliferator-activated Receptor alpha (PPARa) (AID 2283001). A digest of the protocol: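 Reporter transcripts quantified by RT-PCR plus capillary electrophoresis after 24 h treatment, fitted upward relative to DMSO. Cells: human HepG2 transiently carrying multiple GAL4-UAS reporter units driven by NR-Gal4 chimeras.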

Test [7] concerns the target human RAR-related Orphan Receptor beta (RORb), RORB (gene 6096) (UniProt Q92753). Description: ATG_RORb_TRANS: Attagene TRANS-FACTORIAL HepG2 Assay for human RAR-related Orphan Receptor beta (RORb) (AID 2283010). A digest of the protocol: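 Read-out is reporter mRNA induction, quantified by RT-PCR with fluorescent capillary electrophoresis, 24 h post-dose in transiently transfected HepG2 expressing exogenous NR-Gal4 chimera. Activity fitted upward versus DMSO.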

Test [8] has as its target Retinoic acid receptor RXR-alpha (Homo sapiens) (UniProt P19793). Description: ATG_RXRa_TRANS: Attagene TRANS-FACTORIAL HepG2 Assay for human Retinoid X Receptor alpha (RXRa) (AID 2283012). A digest of the protocol:
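TRANS format reporting activity of exogenous RXRa-Gal4 chimera in transiently transfected HepG2, 24 h exposure. Reporter transcripts quantified by RT-PCR with capillary electrophoresis, with gain of signal scored relative to DMSO.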

Test [9] can be described thus: ATG_NF_kB_CIS: Attagene CIS-FACTORIAL HepG2 Assay for human Nuclear Factor Kappa B (NF-kB) (AID 2282991; active means hit-call score of the fitted dose curve at least 0.9, where 1 is the maximum; inactive means score below 0.9). To be noted: HepG2 Attagene cis-factorial NF-kB reporter mRNA; actives raise or lower the signal. Put shortly:
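Fluorescence of labelled RT-PCR products separated by capillary electrophoresis gives reporter mRNA levels from transfected HepG2 cells exposed 24 h; values are fitted in both directions relative to DMSO.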

The target of test [10] is Nuclear receptor subfamily 1 group I member 2 (Homo sapiens) (UniProt O75469). Description: ATG_PXR_TRANS: Attagene TRANS-FACTORIAL HepG2 Assay for human Pregnane X Receptor (PXR) (AID 2283008). Put shortly: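 HepG2 transfected (FuGene 6) with GAL4-UAS reporter units + PXR-Gal4 chimera; dosed 24 h. Total RNA → oligo(dT) RT → PCR → 6-FAM primer extension → HpaI cut → CE. Gain-of-signal vs DMSO.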

The target in test [11] is human Vitamin D Receptor (VDR), VDR (gene 7421) (UniProt P11473). In words: ATG_VDR_TRANS: Attagene TRANS-FACTORIAL HepG2 Assay for human Vitamin D Receptor (VDR) (AID 2283022). A digest of the protocol: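 Transactivation by an exogenous VDR-Gal4 chimera in transiently transfected HepG2 cells was measured as reporter transcript level 24 hours after chemical treatment. RT-PCR products were analysed by capillary electrophoresis and fitted in the positive direction relative to DMSO.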

The nature of test [12]: ATG_XTT_Cytotoxicity: Cytotoxicity Assessment in the Attagene TRANS-FACTORIAL HepG2 Assay (AID 2283584). A digest of the protocol:
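Viability endpoint from XTT after 24 h chemical exposure of reporter-transfected human HepG2 liver cells; signal loss fitted relative to DMSO negative control.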

The nature of test [13]: TOX21_p53_BLA_p3_viability: Viability Assessment in the Tox21 HCT-116 p53 Agonism Beta-lactamase Assay, Phase 3 (AID 2283593).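 Further: cells exposed to compound for 16 h before reading.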 A digest of the protocol:
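Cellular ATP was quantified by CellTiter-Glo luminescence, read after 30 min at room temperature. Beforehand, HCT116 cells (4000/well) received compound 5 h post-seeding, 217-fold diluted from DMSO, then incubated 16 h at 37C.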

The nature of test [14]: CCTE_Harrill_HTTr_Viability_MCF7: CCTE's 6-hour Cell Viability Assessment for the High-Throughput Transcriptomics (HTTr) Platform, in MCF-7 cells cultured in DMEM + 10% fetal bovine serum, Harrill Lab (AID 2284010; active means hit-call score of the fitted dose curve at least 0.9, where 1 is the maximum; inactive means score below 0.9). A digest of the protocol: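 Propidium iodide exclusion, imaged by high-content analysis, gauged viability after a six-hour exposure across eight concentrations. Cells were MCF-7 grown in DMEM with 10% fetal bovine serum; fits run in both directions against DMSO.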

Test [15] is described as follows: CCTE_Harrill_HTTr_Apoptosis_MCF7: CCTE's 6-hour Apoptosis Assessment for the High-Throughput Transcriptomics (HTTr) Platform, in MCF-7 cells cultured in DMEM + 10% fetal bovine serum, Harrill Lab (AID 2284011; active means hit-call score of the fitted dose curve at least 0.9, where 1 is the maximum; inactive means score below 0.9). Put shortly:
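High-content imaging of CellEvent Caspase 3/7 Green signal follows a six-hour exposure, with eight concentrations per chemical. MCF-7 cells grown in DMEM plus 10% fetal bovine serum; activity fitted in both directions against DMSO.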

Test [16] addresses Retinoic acid receptor alpha (Homo sapiens) (UniProt P10276). In words: ATG_DR5_RAR_CIS: Attagene CIS-FACTORIAL HepG2 Assay for human Retinoic Acid Receptor Alpha (RARE), DR5 submotif (AID 2282934; active means hit-call score of the fitted dose curve at least 0.9, where 1 is the maximum; inactive means score below 0.9). The settings on record: HepG2 Attagene cis-factorial RARE DR5 reporter, mRNA; actives raise or lower the signal. A digest of the protocol:
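Transient MRTU transfection of HepG2; 24 h compound treatment; TriZol RNA, oligo(dT) RT, PCR, FAM labelling, capillary electrophoresis. Bidirectional fit vs DMSO. Endogenous TF activity at DR5 RARE.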

The target in test [17] is Bile acid receptor (Homo sapiens) (UniProt Q96RI1). Description: ATG_IR1_CIS: Attagene CIS-FACTORIAL HepG2 Assay for human Nuclear Receptor Subfamily 1 Group H Member 4 (NR1H4), IR1 submotif (AID 2282946; active means hit-call score of the fitted dose curve at least 0.9, where 1 is the maximum; inactive means score below 0.9). The settings on record: IR1 reporter transcription, actives raise or lower the signal. A digest of the protocol: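 HepG2 cells transiently transfected with multiplexed cis-element reporter units read endogenous transcription factor activity. After 24 h compound exposure, reporter mRNA was quantified by RT-PCR, fluorescent labelling, HpaI digestion and capillary electrophoresis; bidirectional fitting versus DMSO baseline.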

Test [18] in a line: ATG_PPRE_CIS: Attagene CIS-FACTORIAL HepG2 Assay for human Peroxisome Proliferator-activated Response Element (PPRE) (AID 2282958; active means hit-call score of the fitted dose curve at least 0.9, where 1 is the maximum; inactive means score below 0.9). To be noted: HepG2 PPRE cis-element reporter, Attagene transcription factor profiling; actives raise or lower the signal. Put shortly: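 PPRE activity in HepG2: transient cis-reporter transfection, 24 h compound incubation, reporter mRNA by RT-PCR and CE fluorescence; gain/loss fitted against DMSO.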

Test [19] concerns the target human RAR-related Orphan Receptor gamma (RORg), RORC (gene 6097) (UniProt P51449). In words: ATG_RORg_TRANS: Attagene TRANS-FACTORIAL HepG2 Assay for human RAR-related Orphan Receptor gamma (RORg) (AID 2283011). Put shortly: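 Reporter transcripts from a transfected RORg-GAL4 chimera in HepG2 cells were quantified 24 h after dosing by RT-PCR, 6-FAM labelling, HpaI digestion and capillary electrophoresis; increases over DMSO baseline were fitted.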

The target of test [20] is human Peroxisome Proliferator-activated Receptor delta (PPARd), PPARD (gene 5467) (UniProt Q03181). In words: ATG_PPARd_TRANS: Attagene TRANS-FACTORIAL HepG2 Assay for human Peroxisome Proliferator-activated Receptor delta (PPARd) (AID 2283002). Put shortly:
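Transient HepG2 transfection (multiple GAL4-UAS RTUs, chimeric receptor-Gal4); 24 h dosing; total RNA → oligo(dT) RT → PCR → 6-FAM primer extension → HpaI cut → CE. Positive direction vs DMSO.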

The structures appear in SMILES notation. Results filed as inconclusive are left out. Some compounds were tested as several samples or in several runs, with calls that do not always agree. The source made the active and inactive calls. How the source made its calls, unless noted: active means hit-call score of the fitted dose curve at least 0.9, where 1 is the maximum; inconclusive means response in the unintended direction; inactive means score below 0.9.

Chain of Nuclear receptor subfamily 1 group I member 3 (Homo sapiens) (Q14994 whole entry, looked up, the tested form may be a part): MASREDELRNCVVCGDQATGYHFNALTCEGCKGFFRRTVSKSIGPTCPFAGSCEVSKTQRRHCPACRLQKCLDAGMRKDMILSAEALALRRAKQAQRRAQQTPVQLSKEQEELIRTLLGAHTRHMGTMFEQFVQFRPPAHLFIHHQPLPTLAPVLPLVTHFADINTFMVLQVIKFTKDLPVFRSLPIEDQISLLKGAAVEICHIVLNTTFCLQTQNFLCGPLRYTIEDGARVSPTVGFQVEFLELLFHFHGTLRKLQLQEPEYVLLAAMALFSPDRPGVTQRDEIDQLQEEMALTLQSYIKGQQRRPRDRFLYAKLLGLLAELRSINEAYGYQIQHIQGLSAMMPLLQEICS
Chain of Retinoic acid receptor alpha (Homo sapiens) (P10276 whole entry, looked up): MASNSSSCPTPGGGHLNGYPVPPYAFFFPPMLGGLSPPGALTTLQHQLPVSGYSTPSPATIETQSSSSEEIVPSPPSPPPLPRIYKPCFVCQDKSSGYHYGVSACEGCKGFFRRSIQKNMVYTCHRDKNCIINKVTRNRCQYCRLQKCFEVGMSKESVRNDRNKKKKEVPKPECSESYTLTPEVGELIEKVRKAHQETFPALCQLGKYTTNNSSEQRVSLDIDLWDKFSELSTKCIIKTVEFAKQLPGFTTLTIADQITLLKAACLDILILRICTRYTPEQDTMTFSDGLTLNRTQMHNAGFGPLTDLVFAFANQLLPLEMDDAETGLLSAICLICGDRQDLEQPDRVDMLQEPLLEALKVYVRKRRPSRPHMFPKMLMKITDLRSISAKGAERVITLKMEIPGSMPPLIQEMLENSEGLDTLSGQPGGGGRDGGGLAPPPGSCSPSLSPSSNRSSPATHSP
Chain of Glucocorticoid receptor (Homo sapiens) (P04150 whole entry, looked up): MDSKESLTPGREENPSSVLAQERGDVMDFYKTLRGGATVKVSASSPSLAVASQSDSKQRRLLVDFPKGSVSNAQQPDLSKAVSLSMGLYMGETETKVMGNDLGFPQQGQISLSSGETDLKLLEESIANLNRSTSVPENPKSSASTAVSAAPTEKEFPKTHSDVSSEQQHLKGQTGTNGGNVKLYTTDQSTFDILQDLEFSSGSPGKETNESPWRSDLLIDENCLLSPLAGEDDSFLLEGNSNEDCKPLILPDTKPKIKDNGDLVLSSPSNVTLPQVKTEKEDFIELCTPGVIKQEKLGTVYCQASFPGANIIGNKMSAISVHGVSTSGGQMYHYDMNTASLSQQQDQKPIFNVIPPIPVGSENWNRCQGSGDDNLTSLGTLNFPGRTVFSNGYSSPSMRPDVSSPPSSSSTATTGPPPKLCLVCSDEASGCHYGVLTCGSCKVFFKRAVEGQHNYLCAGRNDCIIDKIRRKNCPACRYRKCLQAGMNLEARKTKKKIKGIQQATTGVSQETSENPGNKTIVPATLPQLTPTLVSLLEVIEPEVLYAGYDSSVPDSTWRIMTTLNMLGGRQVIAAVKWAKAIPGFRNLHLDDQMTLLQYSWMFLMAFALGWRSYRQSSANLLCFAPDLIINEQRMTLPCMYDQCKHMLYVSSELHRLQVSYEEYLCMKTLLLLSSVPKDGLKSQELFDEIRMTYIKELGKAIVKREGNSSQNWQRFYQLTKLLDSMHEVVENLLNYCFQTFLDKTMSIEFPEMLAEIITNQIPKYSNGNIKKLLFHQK
Chain of Nuclear receptor subfamily 1 group I member 2 (Homo sapiens) (O75469 whole entry, looked up, the tested form may be a part): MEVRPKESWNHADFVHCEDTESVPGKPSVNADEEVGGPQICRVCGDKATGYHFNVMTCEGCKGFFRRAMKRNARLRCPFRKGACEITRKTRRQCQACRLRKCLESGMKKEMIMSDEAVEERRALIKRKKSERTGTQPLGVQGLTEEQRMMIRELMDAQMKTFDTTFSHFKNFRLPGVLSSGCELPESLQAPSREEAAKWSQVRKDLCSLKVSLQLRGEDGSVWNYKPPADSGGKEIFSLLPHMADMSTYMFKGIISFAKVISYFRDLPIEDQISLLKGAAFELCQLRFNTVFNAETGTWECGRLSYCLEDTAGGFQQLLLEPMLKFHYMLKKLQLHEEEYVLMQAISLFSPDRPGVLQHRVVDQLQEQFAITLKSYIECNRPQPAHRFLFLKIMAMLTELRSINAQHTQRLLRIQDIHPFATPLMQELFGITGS
Chain of Nuclear receptor subfamily 4 group A member 2 (Homo sapiens) (P43354 whole entry, looked up, the tested form may be a part): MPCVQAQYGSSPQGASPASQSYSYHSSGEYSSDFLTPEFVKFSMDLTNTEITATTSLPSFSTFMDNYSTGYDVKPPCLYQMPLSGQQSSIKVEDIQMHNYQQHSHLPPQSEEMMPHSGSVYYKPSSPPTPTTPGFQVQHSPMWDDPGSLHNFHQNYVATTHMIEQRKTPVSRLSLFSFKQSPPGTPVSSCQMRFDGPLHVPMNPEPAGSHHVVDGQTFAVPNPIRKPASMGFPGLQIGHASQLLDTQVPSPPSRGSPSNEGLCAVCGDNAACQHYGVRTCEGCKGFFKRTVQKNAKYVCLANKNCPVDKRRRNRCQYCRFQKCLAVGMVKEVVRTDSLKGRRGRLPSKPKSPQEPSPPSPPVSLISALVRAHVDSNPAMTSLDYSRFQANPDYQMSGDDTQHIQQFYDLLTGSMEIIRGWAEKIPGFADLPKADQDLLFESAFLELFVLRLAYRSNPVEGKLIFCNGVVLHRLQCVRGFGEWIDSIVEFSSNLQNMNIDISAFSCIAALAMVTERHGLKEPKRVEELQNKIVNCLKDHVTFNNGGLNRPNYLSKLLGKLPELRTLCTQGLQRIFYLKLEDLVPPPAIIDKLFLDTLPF
Chain of human Vitamin D Receptor (VDR), VDR (gene 7421) (P11473 whole entry, looked up, the tested form may be a part): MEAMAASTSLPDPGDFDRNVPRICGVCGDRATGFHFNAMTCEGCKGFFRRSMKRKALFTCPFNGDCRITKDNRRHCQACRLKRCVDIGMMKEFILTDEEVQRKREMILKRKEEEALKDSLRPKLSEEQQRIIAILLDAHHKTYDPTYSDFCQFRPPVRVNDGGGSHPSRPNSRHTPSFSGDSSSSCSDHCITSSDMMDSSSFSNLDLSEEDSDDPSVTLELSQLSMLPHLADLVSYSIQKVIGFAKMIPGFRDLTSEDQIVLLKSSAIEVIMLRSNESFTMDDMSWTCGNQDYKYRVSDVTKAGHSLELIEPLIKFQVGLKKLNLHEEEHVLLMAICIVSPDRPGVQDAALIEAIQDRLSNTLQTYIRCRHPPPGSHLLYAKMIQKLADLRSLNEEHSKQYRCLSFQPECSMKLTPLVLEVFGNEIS
Chain of Retinoic acid receptor RXR-alpha (Homo sapiens) (P19793 whole entry, looked up, the tested form may be a part): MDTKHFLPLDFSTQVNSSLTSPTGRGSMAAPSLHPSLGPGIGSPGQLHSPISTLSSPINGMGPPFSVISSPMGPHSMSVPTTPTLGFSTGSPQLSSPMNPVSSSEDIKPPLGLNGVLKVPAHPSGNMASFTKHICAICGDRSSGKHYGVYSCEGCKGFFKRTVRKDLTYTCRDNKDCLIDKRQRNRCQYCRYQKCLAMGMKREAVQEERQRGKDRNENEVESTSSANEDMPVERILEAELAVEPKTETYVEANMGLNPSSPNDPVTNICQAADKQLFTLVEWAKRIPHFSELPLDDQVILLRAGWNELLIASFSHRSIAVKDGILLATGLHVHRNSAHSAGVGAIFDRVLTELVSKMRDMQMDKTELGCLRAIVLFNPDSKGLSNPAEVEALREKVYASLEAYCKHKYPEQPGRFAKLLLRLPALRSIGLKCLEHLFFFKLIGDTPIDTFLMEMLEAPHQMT
Chain of human RAR-related Orphan Receptor beta (RORb), RORB (gene 6096) (Q92753 whole entry, looked up, the tested form may be a part): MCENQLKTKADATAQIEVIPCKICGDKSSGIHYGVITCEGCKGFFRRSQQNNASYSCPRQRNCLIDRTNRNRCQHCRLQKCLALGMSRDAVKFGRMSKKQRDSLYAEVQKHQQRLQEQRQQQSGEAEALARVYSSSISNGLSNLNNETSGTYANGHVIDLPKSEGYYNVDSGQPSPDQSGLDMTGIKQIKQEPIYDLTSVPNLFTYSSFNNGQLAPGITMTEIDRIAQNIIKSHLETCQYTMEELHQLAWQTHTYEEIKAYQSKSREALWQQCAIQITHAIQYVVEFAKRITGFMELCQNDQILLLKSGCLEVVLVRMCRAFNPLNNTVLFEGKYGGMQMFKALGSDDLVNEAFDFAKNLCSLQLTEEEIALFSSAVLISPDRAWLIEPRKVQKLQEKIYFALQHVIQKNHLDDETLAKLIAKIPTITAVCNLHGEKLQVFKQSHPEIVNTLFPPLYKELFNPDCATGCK
Chain of human Peroxisome Proliferator-activated Receptor delta (PPARd), PPARD (gene 5467) (Q03181 whole entry, looked up, the tested form may be a part): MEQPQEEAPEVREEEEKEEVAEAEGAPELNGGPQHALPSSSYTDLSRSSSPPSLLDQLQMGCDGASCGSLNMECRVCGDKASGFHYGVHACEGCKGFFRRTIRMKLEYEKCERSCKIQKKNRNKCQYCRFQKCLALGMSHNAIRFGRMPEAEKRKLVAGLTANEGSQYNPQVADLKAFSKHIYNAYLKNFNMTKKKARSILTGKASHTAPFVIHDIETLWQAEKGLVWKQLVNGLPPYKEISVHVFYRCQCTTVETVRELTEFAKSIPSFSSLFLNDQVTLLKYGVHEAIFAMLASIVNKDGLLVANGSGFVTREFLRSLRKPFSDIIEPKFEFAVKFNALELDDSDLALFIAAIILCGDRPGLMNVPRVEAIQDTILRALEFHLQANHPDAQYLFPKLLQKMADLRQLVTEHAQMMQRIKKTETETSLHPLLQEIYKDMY
Chain of Oxysterols receptor LXR-alpha (Homo sapiens) (Q13133 whole entry, looked up, the tested form may be a part): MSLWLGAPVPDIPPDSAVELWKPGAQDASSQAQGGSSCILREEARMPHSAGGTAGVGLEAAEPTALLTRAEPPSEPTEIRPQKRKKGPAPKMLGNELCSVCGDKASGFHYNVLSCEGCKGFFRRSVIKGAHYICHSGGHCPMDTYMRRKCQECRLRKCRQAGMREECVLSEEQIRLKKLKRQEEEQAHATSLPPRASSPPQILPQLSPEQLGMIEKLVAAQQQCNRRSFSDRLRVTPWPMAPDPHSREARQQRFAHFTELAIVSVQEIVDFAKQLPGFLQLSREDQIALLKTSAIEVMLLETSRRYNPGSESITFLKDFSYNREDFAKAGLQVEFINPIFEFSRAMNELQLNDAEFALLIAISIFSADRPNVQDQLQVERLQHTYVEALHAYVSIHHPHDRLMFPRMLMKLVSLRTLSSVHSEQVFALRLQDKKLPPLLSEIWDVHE

Take `CCOC(=O)C1OC1(C)c1ccccc1` (centres undefined): the molecule was called inactive in test [1], in [2], in test [3], in test [4], in test [5] and in test [6]. In addition, the outcome in test [7] and in [8] was inactive.
Regarding `C[C@]12CCC(=O)C(O)=C1CC[C@@H]1[C@@H]2CC[C@]2(C)C(=O)CC[C@@H]12`, the outcome in test [2], in [3], in [4], in test [9], in [10] and in test [11] was inactive. Besides, the call in test [12], in test [13], in test [14] and in test [15] was inactive.
Regarding `c1cc(OCC2CO2)ccc1Cc1ccc(OCC2CO2)cc1` (centres undefined), the outcome in test [16], in [2], in test [3], in test [5], in test [19] and in [11] was inactive. The molecule was classed as inactive in [12], in test [13], in test [14] and in test [15]. Further, the AC50 was 37.4 µM (active) in test [17], 51.5 µM (active) in test [18], 20.6 µM (active) in [10] and 87.4 µM (active) in [13].
For the molecule `N#Cc1cc(I)c(O)c(I)c1`, the molecule was classed as inactive in test [16], in [1], in test [2], in test [3], in test [10] and in test [8]. Besides, the molecule was classed as inactive in test [11], in [12], in [13], in [14] and in [15]. In addition, in test [18], the AC50 is 29.1 µM (active).
With `CCOC(=O)COc1ccc(Cl)cc1Cl`, the molecule was called inactive in [16], in test [1], in test [3], in test [20], in [13] and in test [14]. The result in test [15] was inactive.
As to `CCOC(=O)NC(=S)Nc1ccccc1NC(=S)NC(=O)OCC`, the molecule was classed as inactive in test [16], in test [18], in [3], in test [5], in test [9] and in test [20]. Also, the result in test [7], in test [11], in test [12], in test [13], in test [14] and in test [15] was inactive. For the same molecule, in test [10], the AC50 is 0.77 µM (active).

The AC50 is the midpoint of the concentration-response curve, whichever way the signal moves.
